# Source: PubChem BioAssay AID720504 (National Center for Advancing Translational Sciences (NCATS), 2013)
# Out of some 360,000 compounds screened, about 10,000 (2.8%) were called active. Not shown: some 4% with an inconclusive outcome. The call rests on the fitted dose curve; in most records, active means well fitted inhibition curve with a large enough effect; inconclusive means small, poorly fitted or top-dose-only effect; inactive means flat fitted curve, though single readings scatter. The sample as a whole holds a higher share of actives than the screen did.
# Target: Serine/threonine-protein kinase PLK1 (Homo sapiens) (UniProt P53350)
# Assay: qHTS for Inhibitors of PLK1-PDB (polo-like kinase 1 - polo-box domain): Primary Screen; further: nearly all actives have a fitted effect of over 65% in size; on max response, negative = inhibition: series mostly up to about 57 µM
# Conditions: Plk1 PBD binding of FITC phosphopeptide, fluorescence polarization
# On the % scale 0 is the no-effect control and ±100 the full control effect; potency means the concentration at half of the fitted maximal effect.
# Chain of Serine/threonine-protein kinase PLK1 (Homo sapiens) (P53350 whole entry, looked up, the tested form may be a part): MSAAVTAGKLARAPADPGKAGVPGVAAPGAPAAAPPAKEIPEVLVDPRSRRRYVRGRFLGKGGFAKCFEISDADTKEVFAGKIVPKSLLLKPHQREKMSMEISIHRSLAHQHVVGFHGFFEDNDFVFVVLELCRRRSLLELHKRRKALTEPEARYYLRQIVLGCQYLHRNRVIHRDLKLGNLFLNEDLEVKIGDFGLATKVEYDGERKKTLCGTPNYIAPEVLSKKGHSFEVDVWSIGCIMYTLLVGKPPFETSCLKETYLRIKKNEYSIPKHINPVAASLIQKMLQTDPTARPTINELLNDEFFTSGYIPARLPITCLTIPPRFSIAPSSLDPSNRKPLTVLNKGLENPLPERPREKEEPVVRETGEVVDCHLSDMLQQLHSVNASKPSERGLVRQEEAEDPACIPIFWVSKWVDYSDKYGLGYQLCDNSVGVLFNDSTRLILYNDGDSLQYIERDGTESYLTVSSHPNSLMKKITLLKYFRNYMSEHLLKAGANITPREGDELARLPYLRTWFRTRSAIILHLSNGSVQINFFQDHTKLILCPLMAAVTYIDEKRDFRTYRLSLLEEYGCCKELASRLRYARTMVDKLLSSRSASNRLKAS
SMILES,"max response, negative = inhibition",Potency
COc1ccc(C(=O)c2c(C)c(CCC#N)n3ccccc23)c(OC)c1,,29.9 µM (active)
CC1C(=O)N(Cc2cn(Cc3ccco3)nn2)CCS(=O)(=O)N1Cc1ccc(-c2cccc(CO)c2)cc1 (stereo not drawn),-3.83% (inactive),
Nc1ncnc2c1ncn2[C@@H]1O[C@H](C(=O)N2CCCN(Cc3ccccc3F)CC2)[C@@H](O)[C@H]1O,-0.717% (inactive),
OCC[C@H]1C[C@@H](O)[C@H](O)[C@@]2(OCCc3ccccc32)O1,,21.2 µM (active)
Cc1ccccc1-c1csc(C(O)c2cccc(Cl)c2)n1 (stereo not drawn),-10.6% (inactive),
CNC[C@H]1OCc2cnnn2CCCC(=O)N([C@H](C)CO)C[C@@H]1C,-6.68% (inactive),
COc1ccc(C(C(=O)Nc2c(C)cccc2C)N2CCN(c3ccc(C)cc3)CC2)cc1 (stereo not drawn),-1.1% (inactive),
CCn1c(SCC(=O)N/N=C/c2ccncc2)nc2ccccc21,-2.87% (inactive),
O=C(C[C@H]1CC[C@@H](NC(=O)c2ccncc2)[C@@H](CO)O1)NCC1CC1,-5.23% (inactive),
CCC(=O)NC(=S)Nc1ccc(NC(=O)c2ccco2)c(Cl)c1,,29.9 µM (active)
Fc1ccc(COc2cccc(-c3n[nH]c(=S)o3)c2)cc1,,6.7 µM (active)
Nc1ccc(C(=O)Nc2ccccc2N)cc1,-11.6% (inactive),
CC1CCC(NC(=O)CN(C)S(=O)(=O)c2ccc3c(c2)c(=O)n(C)c(=O)n3C)CC1 (stereo not drawn),,18.9 µM (active)
CCOC(=O)N(C)c1c(CC)nc2c(OCc3ccccc3C(=O)OC)cccn12,-14.2% (inactive),
COc1cccc(N2C(=O)CC(N3CCc4ccccc4C3)C2=O)c1 (stereo not drawn),-2.65% (inactive),
COC(=O)c1c(NC(=O)C(=O)N2CCCCC2)sc2c1CC(C)(C)OC2,-13.1% (inactive),
CCCCCC(=O)N1C[C@H](O)[C@@H](n2cc(COC(=O)c3ccccc3)nn2)C[C@@H]1c1ccc(C)cc1,-4.42% (inactive),
CCn1c(/C=N/NC(=O)c2ccc(OC)cc2)nc2ccccc21,1.71% (inactive),
CC(Sc1ccc(S(=O)(=O)N2CCN(C)CC2)cn1)C(=O)NC1CCCC(C)C1C (stereo not drawn),-3.15% (inactive),
CCO/C=C1\C(=O)N(c2ccc(OCC)cc2)C(=O)c2ccccc21,,13.4 µM (active)
O=C1/C(=C\c2ccc([N+](=O)[O-])cc2)CS(=O)(=O)C/C1=C/c1ccc([N+](=O)[O-])cc1,,4.23 µM (active)
Cc1cc(C)cc(NC(=O)C2CCCN2S(=O)(=O)c2cccc3cccnc23)c1 (stereo not drawn),-10.9% (inactive),

SMILES,"max response, negative = inhibition",Potency
Cc1ccoc1C(=O)Nc1cccc(Oc2ccccc2)c1,,29.9 µM (active)
O=C(CSc1n[nH]c(-c2cccnc2)n1)Nc1ccnc2ccccc12,-8.72% (inactive),
CCOC(=O)[C@H]1Nc2ccc(Cl)cc2[C@@H]2[C@H]1C1CC(c3ccccc31)N2C(=O)OCc1ccccc1 (stereo partly drawn),-10.8% (inactive),
Cc1cc(/C=C2/C(=N)N3C(=NC2=O)SN=C3S(C)(=O)=O)c(C)n1-c1ccccc1,,26.7 µM (active)
CN(C)C(=O)c1cccc(-c2cnc3c(NC=O)cc(-c4ccc(F)cc4)cn23)c1,-19.5% (inactive),
CCOc1ccc(NC(=O)C(C)N2C(=O)c3ccccc3C2=O)cc1 (stereo not drawn),-11.1% (inactive),
Cc1nn(C(=O)c2ccoc2C)c(N)c1-c1ccccc1,-3.12% (inactive),
CSCCC(NS(=O)(=O)c1ccccc1F)C(=O)N1CC=C(c2ccccc2)CC1 (stereo not drawn),0.274% (inactive),
COc1ccc(NC(=O)C2Cc3c(-c4cccc(NC(C)=O)c4)ccnc3O2)cc1OC (stereo not drawn),-15.4% (inactive),
COC(=O)C1=CN(c2c(C)cc(C)cc2C)C(N)=C(C#N)C1c1cccc(F)c1 (stereo not drawn),0.842% (inactive),
CCC(=O)N1Cc2cc(C(=O)NCc3cccc(F)c3)nc(-c3cccc(C4=CCCC4)c3)c2[C@H]1CCO,-10.3% (inactive),
O=C(COC(=O)c1cncc(Br)c1)Nc1ccc(S(=O)(=O)N2CCOCC2)cc1,-5.27% (inactive),
COCCNc1nc(Nc2ccccc2Cl)c2sc(-c3ccccc3)cc2n1,-12.6% (inactive),
Cc1cccc(S(=O)(=O)N(C)C[C@@H]2OCc3cnnn3CCCC(=O)N([C@H](C)CO)C[C@@H]2C)c1,-8.68% (inactive),
CCOC(=O)[C@]12CCC=C1N(Cc1cccc3ccccc13)C(=O)[C@H](CC(=O)NCc1cccc(C(F)(F)F)c1)C2,-6.42% (inactive),
Cc1cc(C)c(C#N)c(SCc2ccc3c(c2)OCO3)n1,-1.63% (inactive),
CCOC(=O)c1cc(-c2sc(NC(=O)c3ccccc3)nc2C)n(Cc2ccccc2)n1,7.73% (inactive),
COc1cc(F)ccc1-c1cc(C(=O)NCC2CCCCC2)[nH]n1,1.4% (inactive),
CCOC(=O)C1(CCOC)CCN(Cc2ccc(C(=O)OC)cc2)CC1,-4.26% (inactive),
CCOC(=O)[C@]12CCC=C1N(Cc1ccco1)C(=O)[C@H](CC(=O)N1CCSCC1)C2,-15.1% (inactive),
CCOC(=O)c1ccccc1NC(=O)c1c(N)n(C)c(=O)[nH]c1=O,-13.3% (inactive),
Cc1ccccc1NC(=O)CSC(=O)c1ccccc1,,10.6 µM (active)

SMILES,"max response, negative = inhibition",Potency
Cc1ccc(CCNC(=O)CN2C(=O)CSc3ccc(S(=O)(=O)N4CCOCC4)cc32)cc1,-9.68% (inactive),
Cc1ccc(C(=O)c2c(NC(=O)c3ccccc3)sc(C)c2C)cc1,,11.9 µM (active)
OC(c1ccccc1)c1nc(/C=C/c2ccc(C(F)(F)F)cc2)cs1 (stereo not drawn),-1.28% (inactive),
COc1ccc(OCc2nnc3n2N=C(c2ccccc2)C(CC(=O)O)S3)cc1 (stereo not drawn),,1.5 µM (active)
COc1ccc(Br)c(Cn2c(C)c(C(=O)NCc3cccs3)sc2=O)c1,8.23% (inactive),
CCc1oc(-c2ccc(OC)cc2)c(C(=O)OCCCCCO)c1C(C)OCCO (stereo not drawn),-3.22% (inactive),
c1ccc(-c2cc(N3CCCCC3)c3ccccc3n2)cc1,-13.3% (inactive),
CC1=C(C(=O)N2CCOCC2)CC(CC(=O)NCc2ccco2)C(=O)N1Cc1ccc(F)cc1 (stereo not drawn),-9% (inactive),
COc1cc(C(O)c2nc(-c3cnn(C)c3)cs2)ccc1F (stereo not drawn),-2.35% (inactive),
N#Cc1nc(COc2ccc(Cl)cc2)oc1N1CCCC1,-6.72% (inactive),
O=[N+]([O-])c1ccc(N=Cc2c(O)ccc3ccccc23)cc1,,29.9 µM (active)
CC(C)(O)C1=C[N+](=O)CC=C1,-9.3% (inactive),
COCCCn1cc(CN2CC(N(C)C)CS2(=O)=O)nn1 (stereo not drawn),2.09% (inactive),
Nc1nc2ncccn2c1-c1ccccc1,-5.06% (inactive),
Cc1ccc(S(=O)(=O)N2CC3C(=O)C[C@@H](c4ccccc4Cl)N(S(=O)(=O)c4ccc(C)cc4)C3CC2c2ccccc2)cc1 (stereo partly drawn),1.78% (inactive),
Cc1c(NC(=O)CSc2nnnn2-c2ccc(C(=O)O)cc2)c(=O)n(-c2ccccc2)n1C,-21.9% (inactive),
CC1CC(NC(=S)N(C)C)CC(C)(C)C1 (stereo not drawn),-1.25% (inactive),
O=C(c1ccc(CS(=O)Cc2ccccc2Cl)o1)N1CCN(c2ccccc2)CC1 (stereo not drawn),-18.2% (inactive),
O=C(Cc1ccc(-c2ccccc2)cc1)NC(c1ccccc1)c1ccccc1,,21.2 µM (active)
CCc1nc2c(OCCC3CCCCC3)cccn2c1N(C)C(=O)c1ccco1,-5.85% (inactive),
O=S1(=O)CC(N2CCN(c3ccccn3)CC2)CN1Cc1ccc(F)cc1 (stereo not drawn),-5.38% (inactive),
CC1(C)CC(=O)C=C(c2ccc(COC(=O)c3cc(F)cc(F)c3)cc2)C1=O,-3.92% (inactive),

SMILES,"max response, negative = inhibition",Potency
COc1ccc(N2C(=O)CC(Sc3n[nH]c(-c4ccc(C)cc4)n3)C2=O)cc1 (stereo not drawn),,18.9 µM (active)
CN[C@H]1C[C@H]2c3cc(Oc4ccccc4C)ccc3CCN2C(=O)[C@H]1[C@H](C)O,0.731% (inactive),
O=C(CCCN1C(=O)C(c2ccccc2)Oc2cccnc21)Nc1ccccc1Br (stereo not drawn),3.26% (inactive),
CCc1nc2c(OCC(=O)C(C)(C)C)cccn2c1N(C)C(=O)c1ccccc1F,-11% (inactive),
CCOc1ccccc1NC(=O)c1cc(S(=O)(=O)N2CCC3(CC2)OCCO3)ccc1F,-1.47% (inactive),
COC(=O)[C@]12CCCCC=C1N(Cc1ccco1)C(=O)[C@H](CC(=O)NCCCCc1ccccc1)C2,-4.79% (inactive),
CCOc1ccc(CCN2C(=O)C(=O)N([C@@H](Cc3ccc(O)cc3)CN3CCC[C@H]3CN3C(=O)C(=O)NC[C@@H]3CC(C)C)C[C@@H]2Cc2ccccc2)cc1,-15% (inactive),
CCOC(=O)NNC(=O)c1ccc(Cl)cc1,-5.54% (inactive),
Cc1nc2ccccn2c(=O)c1NC(=O)c1ccc(Br)o1,-0.655% (inactive),
Cc1ccc(CNC(=O)Nc2nnc([C@H]3C[C@H](O)[C@@H](CO)O3)s2)cc1,6.99% (inactive),
CC1Cc2ccccc2N1C(=O)CSc1nnc(C2CC2)n1C (stereo not drawn),,21.2 µM (active)
COc1ccc(C(=O)N2CCCCC2c2cc(C(=O)Nc3ccccc3)no2)cc1 (stereo not drawn),-2.81% (inactive),
CCOC(=O)c1sc(NC(=O)CSc2nc(C)cc(C(F)(F)F)n2)c(C#N)c1C,,2.99 µM (active)
COc1ccc(OC)c(NC(=O)c2cc(-c3cc(F)ccc3OCC3CCCO3)n[nH]2)c1 (stereo not drawn),1.76% (inactive),
CC1(C(=O)NS(=O)(=O)c2ccccc2Cl)CCN1C(=O)c1cccc(F)c1 (stereo not drawn),-14.1% (inactive),
CC(C)N(C(=O)COC(=O)c1ccccc1C(=O)N1CCN(c2ccc(F)cc2)CC1)C(C)C,-8.86% (inactive),
CCCNC(=O)C1(C)CCN(Cc2csc(-c3ccc(Cl)cc3)n2)C1 (stereo not drawn),-6.86% (inactive),
CN1CCN(C(=O)Cn2c(C(F)(F)F)nc3ccccc32)CC1,-6.38% (inactive),
COc1cc(-c2nnc(NC(=O)CS(=O)(=O)c3ccc(Cl)cc3)o2)cc(OC)c1OC,-18.2% (inactive),
CSc1ccccc1C(=O)Nc1cccc(C(C)=O)c1,,23.8 µM (active)
COC(=O)/C=C\C(=O)Nc1cccc([N+](=O)[O-])c1,,5.97 µM (active)
O=[N+]([O-])/C=C/c1ccc2c(ccn2Cc2ccccc2)c1,,3.36 µM (active)
